# Results taken from PubChem BioAssay (Tox21).
# A number with no mark means an inactive call. Results filed as inconclusive are left out. A call without a number means that no potency is given here. Activity calls are given as the source filed them. Unless noted, calls come from the whole dose curve; as a rule, active = well fitted curve in the direction sought with a large enough effect in the repeat runs; inconclusive = weak or mixed curves; inactive = no such curve, though single readings can be large; an effect the other way counts as inactive or inconclusive.
# Columns and labels:
# [1] = biological target: Luciferin 4-monooxygenase (Photinus pyralis) (UniProt P08659); assay: qHTS assay to identify small molecule inhibitors of firefly luciferase (AID 1224835); note: nearly all actives have a fitted effect of over 25% in size; note: potency is the fitted concentration of half-maximal effect
# Luciferin 4-monooxygenase (Photinus pyralis), sequence (P08659 whole entry, looked up): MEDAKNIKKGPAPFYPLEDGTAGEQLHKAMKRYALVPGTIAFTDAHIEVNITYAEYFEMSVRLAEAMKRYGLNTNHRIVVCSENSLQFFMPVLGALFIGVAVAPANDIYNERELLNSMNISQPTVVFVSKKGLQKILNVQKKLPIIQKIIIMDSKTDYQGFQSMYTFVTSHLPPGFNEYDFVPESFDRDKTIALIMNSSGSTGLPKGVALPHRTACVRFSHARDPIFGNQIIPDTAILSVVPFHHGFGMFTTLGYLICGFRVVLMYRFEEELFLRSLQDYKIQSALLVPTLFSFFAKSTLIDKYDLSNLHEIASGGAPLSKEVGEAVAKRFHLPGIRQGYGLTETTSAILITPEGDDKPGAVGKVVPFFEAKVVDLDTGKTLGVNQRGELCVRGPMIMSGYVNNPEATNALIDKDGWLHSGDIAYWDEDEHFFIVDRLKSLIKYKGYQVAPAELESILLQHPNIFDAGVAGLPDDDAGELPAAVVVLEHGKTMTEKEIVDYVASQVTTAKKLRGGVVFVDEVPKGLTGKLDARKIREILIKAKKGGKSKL
# Procedure, shortened: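 Inhibition of purified Photinus luciferase is measured by luminescence. Substrate levels (D-luciferin, ATP) sit at their KM values. Each compound is tested in a concentration series.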
# [2] = qHTS assay to identify small molecule agonists of the constitutive androstane receptor (CAR) signaling pathway - cell viability counter screen (AID 1224836); note: nearly all actives have a fitted effect of over 45% in size
# Procedure, shortened: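 Cells were seeded and incubated 4 hrs. Compounds were added across 15 concentrations together with PK11195 at 0.75 uM final. Plates were incubated 23 hrs at 37 C. CellTiter-Fluor was added and fluorescence measured.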
# [3] = qHTS assay to identify small molecule antagonists of the constitutive androstane receptor (CAR) signaling pathway - cell viability counter screen (AID 1224837); note: nearly all actives have a fitted effect of over 45% in size
# Procedure, shortened: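 HepG2 cells stably expressing hCAR and a CYP2B6-2.2kb reporter were plated and pre-incubated 4 hr at 37 C/5% CO2, then given compounds at 15 concentrations plus 50 nM CITCO (final). After 23 hr, viability was read by CellTiter-Fluor fluorescence.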
# [4] = biological target: Nuclear receptor subfamily 1 group I member 3 (Homo sapiens) (UniProt Q14994); assay: qHTS assay to identify small molecule antagonists of the constitutive androstane receptor (CAR) signaling pathway (AID 1224838); note: nearly all actives have a fitted effect of over 40% in size
# Nuclear receptor subfamily 1 group I member 3 (Homo sapiens), sequence (Q14994 whole entry, looked up): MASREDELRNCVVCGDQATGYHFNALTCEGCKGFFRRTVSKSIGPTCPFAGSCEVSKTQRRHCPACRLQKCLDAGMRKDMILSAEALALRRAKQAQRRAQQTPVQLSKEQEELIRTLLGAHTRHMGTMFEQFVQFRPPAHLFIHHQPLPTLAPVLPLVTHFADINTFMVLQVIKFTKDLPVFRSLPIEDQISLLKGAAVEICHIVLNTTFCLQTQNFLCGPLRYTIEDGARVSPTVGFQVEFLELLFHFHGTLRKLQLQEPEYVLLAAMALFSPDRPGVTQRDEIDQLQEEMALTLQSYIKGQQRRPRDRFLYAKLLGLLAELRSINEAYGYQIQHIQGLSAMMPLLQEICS
# Procedure, shortened: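 HepG2 cells stably co-transfected with hCAR and a CYP2B6-2.2kb luciferase reporter were seeded 4 h before compound addition at 15 concentrations. Cells were stimulated with 50 nM CITCO (final) for 24 h at 37 C; luciferase luminescence was then read.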
# [5] = biological target: Nuclear receptor subfamily 1 group I member 3 (Homo sapiens) (UniProt Q14994); assay: qHTS assay to identify small molecule agonists of the constitutive androstane receptor (CAR) signaling pathway (AID 1224839);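 note: HepG2 cells stably carrying human CAR and a CYP2B6 luciferase reporter; nearly all actives have a fitted effect of over 15% in size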
# Procedure, shortened: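 Cells were plated and incubated 4 hrs, then dosed with compounds at 15 concentrations. PK11195 was added to 0.75 uM final. After 24 hrs at 37 C, luciferase luminescence was measured.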
# [6] = qHTS assay to identify small molecule antagonists of the estrogen related receptor signaling pathway with the pleiotropic PPARgamma coactivator (PGC) from Tox21 10K library - cell viability counter screen (AID 1224840; active = well fitted cell-killing curve with a large enough effect in the repeat runs, not every such curve was filed as active; note: nearly all actives have a fitted effect of over 40% in size)
# Procedure, shortened: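 PGC/ERR cells were seeded at 2,000 cells/well and left 6 hours at 37 C/5% CO2 before pin-tool addition of compounds in DMSO. After 17.5 hours at 37 C, CellTiter-Fluor was added and fluorescence read 30 minutes later.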
# [7] = biological target: Thyrotropin receptor (Homo sapiens) (UniProt P16473); assay: qHTS assay to identify small molecule agonists of the thyroid stimulating hormone receptor (TSHR) signaling pathway (AID 1224843; calls by dose curve; note: nearly all actives have a fitted effect of over 45% in size)
# Thyrotropin receptor (Homo sapiens), sequence (P16473 whole entry, looked up): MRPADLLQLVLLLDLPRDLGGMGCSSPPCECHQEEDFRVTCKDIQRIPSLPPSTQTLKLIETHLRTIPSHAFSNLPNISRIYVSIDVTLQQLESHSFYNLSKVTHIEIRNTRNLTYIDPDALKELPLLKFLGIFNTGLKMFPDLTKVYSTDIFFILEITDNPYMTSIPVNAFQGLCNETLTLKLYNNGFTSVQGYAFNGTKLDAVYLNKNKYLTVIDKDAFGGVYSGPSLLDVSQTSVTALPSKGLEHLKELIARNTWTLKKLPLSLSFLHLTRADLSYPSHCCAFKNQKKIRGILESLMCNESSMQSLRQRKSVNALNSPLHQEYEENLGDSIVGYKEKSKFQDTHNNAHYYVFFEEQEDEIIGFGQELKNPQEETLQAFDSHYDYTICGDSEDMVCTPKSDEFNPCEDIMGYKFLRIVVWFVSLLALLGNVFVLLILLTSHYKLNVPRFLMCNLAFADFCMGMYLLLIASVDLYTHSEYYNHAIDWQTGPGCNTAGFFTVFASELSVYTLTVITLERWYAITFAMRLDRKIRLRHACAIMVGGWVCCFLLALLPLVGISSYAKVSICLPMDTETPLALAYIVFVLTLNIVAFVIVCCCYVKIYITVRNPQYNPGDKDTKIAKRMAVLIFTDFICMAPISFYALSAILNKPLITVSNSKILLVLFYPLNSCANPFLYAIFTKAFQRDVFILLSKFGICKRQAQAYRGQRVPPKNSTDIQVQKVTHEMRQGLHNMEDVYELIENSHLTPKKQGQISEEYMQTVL
# Procedure, shortened: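 Screening of the Tox21 10K collection used HEK293 cells engineered with TSHR at 800 cells per well. After a 30-min room-temperature compound exposure, HTRF cAMP reagents were added and fluorescence recorded 1 h later.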
# [8] = qHTS assay to identify small molecule agonists of the hypoxia (HIF-1) signaling pathway - cell viability counter screen (AID 1224844; calls by dose curve; note: nearly all actives have a fitted effect of over 50% in size)
# Procedure, shortened: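 HRE-bla ME-180 cells in medium with 0.5% dialyzed FBS were preincubated 5 hrs at 37C, exposed to compounds for 17 hrs, then viability was read as CellTiter-Glo luminescence after 30 min at room temperature, in the reporter wells.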
# [9] = qHTS assay to identify small molecule agonists of H2AX (AID 1224845; active = well fitted activation curve with a large enough effect in the signal ratio in the repeat runs, not every such curve was filed as active; the % refers to the signal ratio)
# Procedure, shortened: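 Phospho-H2AX Ser139 measured by HTRF (ex 320 nm; em 665 and 620 nm) after 24 hr antibody incubation. Compounds, 15 concentrations, 0.76% DMSO, were applied to CHO-K1 cells for 3hr at 37C before lysis.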
# [10] = qHTS assay to identify small molecule agonists of H2AX - cell viability counter screen (AID 1224847; calls by dose curve; note: top concentration of the series differs between compounds; nearly all actives have a fitted effect of over 30% in size)
# Procedure, shortened: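 Cytotoxicity counter screen in wild-type CHO-K1 cells: a 3 hr compound treatment at 37C across 15 concentrations, followed by CellTiter-Glo luminescence to gauge viable cells.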
# [11] = qHTS RealTime-Glo MT Cell Viability Assay in HepG2 cells - 24 hour (AID 1224867); note: nearly all actives have a fitted effect of over 50% in size
# Procedure, shortened: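 Cells + NanoLuc/prosubstrate dispensed (600 cells/well) → 5 h at 37 C/5% CO2 → compounds in DMSO transferred → 40 h incubation at 37 C, luminescence read at 0, 8, 16, 24, 32, 40 h.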
# [12] = A CellTox Green Cytotoxicity Assay to monitor cytotoxicity in HEK293 cells - 0 hour (AID 1224869); note: nearly all actives have a fitted effect of over 50% in size
# Procedure, shortened: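 HEK293 cells premixed with CellTox Green dye were seeded at 600 cells/well and left 5 h at 37 C/5% CO2 before pin transfer of 23 nL compound in DMSO. Fluorescence from dye bound to dead-cell DNA was read during 40 h treatment.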
# [13] = qHTS RealTime-Glo MT Cell Viability Assay in HepG2 cells - 40 hour (AID 1224870); note: nearly all actives have a fitted effect of over 50% in size
# Procedure, shortened: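 Real-time viability: cells seeded at 600 per well together with NanoLuc and cell-permeant prosubstrate, compounds added after 5 h incubation. Luminescence tracked at 0, 8, 16, 24, 32 and 40 h of exposure.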
# [14] = qHTS assay to identify small molecule antagonists of the estrogen related receptor (ERR) signaling pathway from Tox21 library - cell viability counter screen (AID 1224834); note: nearly all actives have a fitted effect of over 30% in size; note: potency is the fitted concentration of half-maximal effect
# Procedure, shortened: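 ERR reporter cells were plated 6 h before compound addition, then exposed to test compounds in DMSO for 17.5 h at 37 C. Viability was read as CellTiter-Fluor fluorescence after a 30-minute incubation at 37 C.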
# [15] = qHTS assay to identify small molecule agonists of the hypoxia (HIF-1) signaling pathway (AID 1224846; active = well fitted activation curve with a large enough effect in the signal ratio in the repeat runs, not every such curve was filed as active; the % refers to the signal ratio)
# Procedure, shortened: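 HRE-bla ME-180 cells (beta-lactamase reporter under hypoxia response element) were plated at 2,000 cells/well in medium with 0.5% dialyzed FBS, rested 5 hrs, then given compounds in DMSO for 17 hrs at 37C, 5% CO2. Reporter induction was read with CCF4-AM FRET substrate.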
# [16] = qHTS RealTime-Glo MT Cell Viability Assay in HEK293 cells - 32 hour (AID 1224868)
# Procedure, shortened: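 Tox21 10K qHTS, HEK293, 600 cells/well, RealTime-Glo reagent co-dispensed with cells; 5 h preincubation, compound by pintool, 37 C, luminescence at 0–40 h.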
# [17] = qHTS assay to identify small molecule antagonists of the estrogen related receptor signaling pathway with the pleiotropic PPARgamma coactivator (PGC) from Tox21 10K library (AID 1224841; call rule not given here)
# Procedure, shortened: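 PGC/ERR reporter cells were seeded at 2,000 cells/well and held 6 hours at 37 C/5% CO2 before pin-tool addition of compounds in DMSO. After 18 hours at 37 C, One-Glo was added and luminescence read after 30 minutes at room temperature.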
# [18] = qHTS assay to identify small molecule agonists of the estrogen related receptor signaling pathway with the pleiotropic PPARgamma coactivator (PGC) from Tox21 10K library (AID 1224842); note: nearly all actives have a fitted effect of over 15% in size
# Procedure, shortened: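 Luminescence from One-Glo (30 min, room temperature) measured after PGC/ERR cells had 18 h at 37 C with pinned compound (23 nL in DMSO). Cells had been seeded at 2,000 per well and pre-incubated 6 h.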
# [19] = qHTS assay to identify small molecule antagonists of the estrogen related receptor (ERR) signaling pathway from Tox21 library (AID 1224848); note: nearly all actives have a fitted effect of over 50% in size
# Procedure, shortened: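 Antagonist-mode screen of the Tox21 10K library in an NTP-provided ERR reporter cell line; 18 h compound exposure at 37 C, luminescence measured with ONE-Glo.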
# [20] = qHTS assay to identify small molecule agonists of the estrogen related receptor (ERR) signaling pathway from Tox21 library (AID 1224849; calls by dose curve; note: nearly all actives have a fitted effect of over 15% in size); settings: ERR reporter cell line, ONE-Glo luciferase, 18 h; at 92.4 µM (top of the series) unless noted
# Procedure, shortened: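 ERR reporter cell line (NTP) seeded, rested 6 h at 37 C/5% CO2, then pinned with Tox21 compounds in DMSO. After 18 h at 37 C, ONE-Glo luciferase luminescence was read following 30 min at room temperature.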
Compound,Potency [1],Potency [2],Potency [3],Potency [4],Potency [5],Potency [6],Potency [7],Potency [8],Potency [9],Potency [10],Potency [11],Potency [12],Potency [13],Potency [14],outcome [15],Potency [16],Potency [17],Potency [18],Potency [19],"activity change, positive = activation [20] [%]"
CCCc1nc2c(C)cc(-c3nc4ccccc4n3C)cc2n1Cc1ccc(-c2ccccc2C(=O)O)cc1,13.8 µM (active),inactive,inactive,inactive,inactive,inactive,inactive,inactive,inactive,inactive,inactive,inactive,inactive,–,–,–,–,–,–,–
c1ccc(CCCc2ccncc2)cc1,–,inactive,inactive,–,–,inactive,–,–,inactive,–,inactive,inactive,inactive,inactive,inactive,inactive,–,–,–,–
O=C(O)c1cccc(Oc2ccccc2)c1,inactive,inactive,inactive,inactive,inactive,inactive,inactive,inactive,inactive,–,inactive,inactive,inactive,–,inactive,–,inactive,inactive,inactive,-1.12
Cc1cc([N+](=O)[O-])ccc1N,–,–,–,inactive,inactive,–,inactive,inactive,–,inactive,inactive,inactive,inactive,33.9 µM (active),inactive,inactive,–,–,–,–
